# Assay results reported in ChEMBL document CHEMBL1961873, “Compounds: GSK PKIS; Assays: Nanosyn kinase panel” (2012).
# Experiments:
# [1] = target: Protein kinase C gamma type (Homo sapiens) (UniProt P05129); settings: at 1 µM;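 note: each value is an averaged percent inhibition of the enzyme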
# [2] = target: T1, Protein kinase C iota type (Homo sapiens) (UniProt P41743); settings: at 0.1 µM
# T1 sequence (whole entry): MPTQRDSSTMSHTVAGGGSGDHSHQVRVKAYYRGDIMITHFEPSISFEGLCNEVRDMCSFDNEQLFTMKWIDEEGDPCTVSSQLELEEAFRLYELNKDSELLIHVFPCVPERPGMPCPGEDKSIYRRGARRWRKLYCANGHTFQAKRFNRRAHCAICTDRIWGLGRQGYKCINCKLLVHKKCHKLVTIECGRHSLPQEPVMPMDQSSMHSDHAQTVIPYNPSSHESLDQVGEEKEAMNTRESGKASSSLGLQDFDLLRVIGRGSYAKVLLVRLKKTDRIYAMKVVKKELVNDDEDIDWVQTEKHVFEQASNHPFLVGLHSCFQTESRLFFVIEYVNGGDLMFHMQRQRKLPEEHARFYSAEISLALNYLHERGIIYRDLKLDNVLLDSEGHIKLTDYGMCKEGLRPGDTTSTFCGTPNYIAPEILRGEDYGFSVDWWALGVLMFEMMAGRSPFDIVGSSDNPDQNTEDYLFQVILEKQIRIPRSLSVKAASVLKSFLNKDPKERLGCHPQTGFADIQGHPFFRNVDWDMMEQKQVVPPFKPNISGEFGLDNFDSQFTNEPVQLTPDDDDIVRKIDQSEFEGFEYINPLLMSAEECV
# [3] = target: T1, Protein kinase C iota type (Homo sapiens); settings: at 1 µM
# [4] = target: Protein kinase C theta type (Homo sapiens) (UniProt Q04759); settings: at 0.1 µM
# Chain of Protein kinase C theta type (Homo sapiens) (Q04759 whole entry, looked up): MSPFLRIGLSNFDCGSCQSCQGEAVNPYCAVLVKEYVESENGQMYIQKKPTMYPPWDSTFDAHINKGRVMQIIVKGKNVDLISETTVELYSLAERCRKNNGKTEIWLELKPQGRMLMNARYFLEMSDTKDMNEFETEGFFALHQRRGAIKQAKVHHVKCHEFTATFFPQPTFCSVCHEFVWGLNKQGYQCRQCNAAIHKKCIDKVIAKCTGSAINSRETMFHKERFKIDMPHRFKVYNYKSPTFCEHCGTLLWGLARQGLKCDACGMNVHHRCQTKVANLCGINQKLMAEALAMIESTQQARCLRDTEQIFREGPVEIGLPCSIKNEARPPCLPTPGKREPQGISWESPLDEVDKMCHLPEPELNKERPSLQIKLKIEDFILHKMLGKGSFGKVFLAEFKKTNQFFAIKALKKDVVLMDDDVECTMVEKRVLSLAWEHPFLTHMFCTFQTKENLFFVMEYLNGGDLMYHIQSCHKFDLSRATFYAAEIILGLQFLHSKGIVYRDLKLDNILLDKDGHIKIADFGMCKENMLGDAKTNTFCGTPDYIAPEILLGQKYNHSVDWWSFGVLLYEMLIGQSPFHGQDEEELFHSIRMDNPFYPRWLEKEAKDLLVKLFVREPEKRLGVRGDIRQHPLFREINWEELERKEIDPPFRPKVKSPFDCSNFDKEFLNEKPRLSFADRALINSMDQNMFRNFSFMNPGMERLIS
# [5] = target: Protein kinase C theta type (Homo sapiens) (UniProt Q04759); settings: at 1 µM
# [6] = target: Protein kinase C beta type (Homo sapiens) (UniProt P05771); settings: at 0.1 µM
# Chain of Protein kinase C beta type (Homo sapiens) (P05771 2-671 limits assumed): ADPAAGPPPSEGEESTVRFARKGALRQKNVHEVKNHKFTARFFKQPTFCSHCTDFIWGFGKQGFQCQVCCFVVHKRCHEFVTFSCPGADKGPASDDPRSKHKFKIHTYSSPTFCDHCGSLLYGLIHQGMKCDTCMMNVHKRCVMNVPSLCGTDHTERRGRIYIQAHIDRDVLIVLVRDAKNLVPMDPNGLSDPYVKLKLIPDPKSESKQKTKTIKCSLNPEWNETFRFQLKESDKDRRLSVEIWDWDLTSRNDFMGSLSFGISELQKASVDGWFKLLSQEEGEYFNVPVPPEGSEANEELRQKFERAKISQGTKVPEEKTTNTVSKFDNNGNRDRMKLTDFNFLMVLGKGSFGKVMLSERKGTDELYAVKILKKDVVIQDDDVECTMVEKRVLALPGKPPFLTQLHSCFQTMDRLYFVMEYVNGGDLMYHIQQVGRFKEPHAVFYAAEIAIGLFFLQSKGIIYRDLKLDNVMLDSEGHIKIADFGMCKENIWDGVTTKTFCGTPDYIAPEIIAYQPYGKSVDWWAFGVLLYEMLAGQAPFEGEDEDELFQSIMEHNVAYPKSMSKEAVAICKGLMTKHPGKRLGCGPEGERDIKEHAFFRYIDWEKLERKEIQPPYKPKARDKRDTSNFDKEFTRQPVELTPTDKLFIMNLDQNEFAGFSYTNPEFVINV
# [7] = target: Protein kinase C beta type (Homo sapiens) (UniProt P05771); settings: at 1 µM
# [8] = target: T2, Serine/threonine-protein kinase D1 (Homo sapiens) (UniProt Q15139); settings: at 0.1 µM
# T2 sequence (whole entry): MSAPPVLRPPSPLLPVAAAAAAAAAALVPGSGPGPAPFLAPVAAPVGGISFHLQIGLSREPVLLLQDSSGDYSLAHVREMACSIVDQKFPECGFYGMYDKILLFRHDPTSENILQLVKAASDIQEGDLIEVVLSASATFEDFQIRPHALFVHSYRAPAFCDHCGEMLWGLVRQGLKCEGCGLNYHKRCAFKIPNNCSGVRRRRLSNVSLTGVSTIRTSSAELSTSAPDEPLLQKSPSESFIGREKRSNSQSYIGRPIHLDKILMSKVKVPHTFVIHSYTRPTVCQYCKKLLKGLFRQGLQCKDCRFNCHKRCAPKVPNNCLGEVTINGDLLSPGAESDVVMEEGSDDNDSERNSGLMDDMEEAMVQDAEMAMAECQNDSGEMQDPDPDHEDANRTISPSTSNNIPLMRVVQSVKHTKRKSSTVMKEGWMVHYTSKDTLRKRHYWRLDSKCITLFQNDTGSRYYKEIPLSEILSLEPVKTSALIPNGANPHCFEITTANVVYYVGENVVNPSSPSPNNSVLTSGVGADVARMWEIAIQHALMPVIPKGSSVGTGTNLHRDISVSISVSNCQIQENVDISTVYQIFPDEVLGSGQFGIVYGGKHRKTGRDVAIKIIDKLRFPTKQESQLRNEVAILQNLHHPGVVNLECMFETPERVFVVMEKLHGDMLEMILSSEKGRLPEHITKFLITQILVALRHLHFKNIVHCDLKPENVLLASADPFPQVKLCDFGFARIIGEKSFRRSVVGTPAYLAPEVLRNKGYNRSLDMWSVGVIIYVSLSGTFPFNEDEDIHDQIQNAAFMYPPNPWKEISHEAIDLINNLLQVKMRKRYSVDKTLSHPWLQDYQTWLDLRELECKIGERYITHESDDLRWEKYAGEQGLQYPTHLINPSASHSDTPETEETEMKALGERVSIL
# [9] = target: T2, Serine/threonine-protein kinase D1 (Homo sapiens); settings: at 1 µM
# [10] = target: T3, Serine/threonine-protein kinase D2 (Homo sapiens) (UniProt Q9BZL6); settings: at 0.1 µM
# T3 sequence (whole entry): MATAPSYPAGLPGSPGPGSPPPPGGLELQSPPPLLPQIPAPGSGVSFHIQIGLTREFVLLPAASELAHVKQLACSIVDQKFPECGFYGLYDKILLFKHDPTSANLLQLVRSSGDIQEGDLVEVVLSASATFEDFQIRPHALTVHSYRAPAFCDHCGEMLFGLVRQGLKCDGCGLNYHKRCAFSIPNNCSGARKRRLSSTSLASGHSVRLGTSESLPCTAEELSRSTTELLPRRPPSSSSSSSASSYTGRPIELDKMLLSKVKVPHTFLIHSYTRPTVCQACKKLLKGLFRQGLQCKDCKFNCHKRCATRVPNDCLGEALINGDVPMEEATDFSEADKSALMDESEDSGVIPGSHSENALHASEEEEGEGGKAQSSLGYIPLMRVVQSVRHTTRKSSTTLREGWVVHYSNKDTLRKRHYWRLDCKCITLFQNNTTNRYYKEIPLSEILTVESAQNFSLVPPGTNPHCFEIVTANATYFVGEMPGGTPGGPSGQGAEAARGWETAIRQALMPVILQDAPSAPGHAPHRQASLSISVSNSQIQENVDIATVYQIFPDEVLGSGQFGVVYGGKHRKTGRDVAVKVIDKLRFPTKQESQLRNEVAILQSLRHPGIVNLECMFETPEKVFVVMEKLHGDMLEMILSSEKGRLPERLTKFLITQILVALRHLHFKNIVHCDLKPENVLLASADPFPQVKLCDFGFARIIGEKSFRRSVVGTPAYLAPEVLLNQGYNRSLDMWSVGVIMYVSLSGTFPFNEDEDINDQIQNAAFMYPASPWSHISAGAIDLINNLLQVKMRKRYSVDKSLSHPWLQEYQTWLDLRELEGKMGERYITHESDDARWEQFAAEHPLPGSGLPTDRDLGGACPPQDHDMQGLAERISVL
# [11] = target: T3, Serine/threonine-protein kinase D2 (Homo sapiens); settings: at 1 µM
# [12] = target: T4, Serine/threonine-protein kinase D3 (Homo sapiens) (UniProt O94806); settings: at 0.1 µM
# T4 sequence (whole entry): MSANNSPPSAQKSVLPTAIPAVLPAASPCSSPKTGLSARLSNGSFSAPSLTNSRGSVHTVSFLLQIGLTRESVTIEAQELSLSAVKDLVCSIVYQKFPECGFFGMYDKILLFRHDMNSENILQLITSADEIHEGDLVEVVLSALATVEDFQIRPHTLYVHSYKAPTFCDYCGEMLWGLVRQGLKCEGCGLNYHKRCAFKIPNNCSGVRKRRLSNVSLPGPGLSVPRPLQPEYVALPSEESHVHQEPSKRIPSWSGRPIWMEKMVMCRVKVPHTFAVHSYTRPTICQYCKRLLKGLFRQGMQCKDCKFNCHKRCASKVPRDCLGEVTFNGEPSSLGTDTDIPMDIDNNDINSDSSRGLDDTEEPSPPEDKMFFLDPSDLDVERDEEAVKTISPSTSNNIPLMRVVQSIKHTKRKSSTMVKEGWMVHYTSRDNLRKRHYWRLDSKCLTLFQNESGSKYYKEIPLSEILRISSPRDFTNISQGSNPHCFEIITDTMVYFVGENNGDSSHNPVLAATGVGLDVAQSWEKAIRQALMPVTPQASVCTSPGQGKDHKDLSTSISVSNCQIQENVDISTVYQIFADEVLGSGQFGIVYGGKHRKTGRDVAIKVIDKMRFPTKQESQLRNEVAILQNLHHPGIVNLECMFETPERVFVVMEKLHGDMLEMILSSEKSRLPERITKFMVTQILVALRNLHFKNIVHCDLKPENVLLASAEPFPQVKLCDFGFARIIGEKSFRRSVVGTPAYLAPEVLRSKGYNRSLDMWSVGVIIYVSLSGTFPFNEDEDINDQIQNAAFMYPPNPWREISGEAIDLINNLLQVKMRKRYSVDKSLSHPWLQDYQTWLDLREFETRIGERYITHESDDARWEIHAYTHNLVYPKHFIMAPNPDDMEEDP
# [13] = target: T4, Serine/threonine-protein kinase D3 (Homo sapiens); settings: at 1 µM
# [14] = target: T5, cGMP-dependent protein kinase 1 (Homo sapiens) (UniProt Q13976); settings: at 0.1 µM
# T5 sequence (whole entry): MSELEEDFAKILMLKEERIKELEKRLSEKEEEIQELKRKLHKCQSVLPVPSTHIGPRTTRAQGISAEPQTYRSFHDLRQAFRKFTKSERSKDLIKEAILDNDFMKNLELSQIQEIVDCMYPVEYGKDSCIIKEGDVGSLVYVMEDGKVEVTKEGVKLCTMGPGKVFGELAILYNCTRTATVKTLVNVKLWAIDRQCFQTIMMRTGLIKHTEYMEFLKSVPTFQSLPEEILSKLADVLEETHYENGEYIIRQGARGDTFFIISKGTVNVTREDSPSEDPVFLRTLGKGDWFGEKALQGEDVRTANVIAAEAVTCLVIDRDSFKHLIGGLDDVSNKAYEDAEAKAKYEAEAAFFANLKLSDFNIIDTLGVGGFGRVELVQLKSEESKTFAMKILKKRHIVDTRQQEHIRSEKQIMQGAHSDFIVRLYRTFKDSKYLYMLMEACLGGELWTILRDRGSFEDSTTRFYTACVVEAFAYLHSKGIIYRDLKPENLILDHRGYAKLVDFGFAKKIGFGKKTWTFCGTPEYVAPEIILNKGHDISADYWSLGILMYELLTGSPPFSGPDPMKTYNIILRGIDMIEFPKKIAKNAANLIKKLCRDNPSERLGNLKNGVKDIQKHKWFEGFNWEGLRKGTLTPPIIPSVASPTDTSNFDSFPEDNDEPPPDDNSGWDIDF
# [15] = target: T5, cGMP-dependent protein kinase 1 (Homo sapiens); settings: at 1 µM
# [16] = target: T6, cGMP-dependent protein kinase 2 (Homo sapiens) (UniProt Q13237); settings: at 0.1 µM
# T6 sequence (whole entry): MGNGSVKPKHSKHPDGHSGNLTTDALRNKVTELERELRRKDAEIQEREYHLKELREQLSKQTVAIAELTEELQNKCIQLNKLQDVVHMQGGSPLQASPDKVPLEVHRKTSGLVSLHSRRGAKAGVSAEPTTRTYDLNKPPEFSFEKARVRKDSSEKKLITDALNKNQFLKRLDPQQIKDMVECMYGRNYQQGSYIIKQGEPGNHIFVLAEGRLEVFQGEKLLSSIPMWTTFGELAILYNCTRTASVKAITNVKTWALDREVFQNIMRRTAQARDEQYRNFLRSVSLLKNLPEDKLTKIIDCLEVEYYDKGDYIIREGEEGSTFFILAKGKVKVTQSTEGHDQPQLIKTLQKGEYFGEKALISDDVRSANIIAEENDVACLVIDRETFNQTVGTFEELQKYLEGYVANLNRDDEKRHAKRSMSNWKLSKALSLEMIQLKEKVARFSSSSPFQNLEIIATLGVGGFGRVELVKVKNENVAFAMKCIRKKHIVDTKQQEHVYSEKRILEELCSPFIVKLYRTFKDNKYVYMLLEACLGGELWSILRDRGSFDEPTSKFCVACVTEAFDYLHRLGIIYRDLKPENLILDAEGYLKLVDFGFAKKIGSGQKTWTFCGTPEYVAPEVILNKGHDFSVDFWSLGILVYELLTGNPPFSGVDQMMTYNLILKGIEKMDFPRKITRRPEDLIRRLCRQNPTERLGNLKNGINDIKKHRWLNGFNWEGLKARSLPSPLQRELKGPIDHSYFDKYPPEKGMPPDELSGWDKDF
# [17] = target: T6, cGMP-dependent protein kinase 2 (Homo sapiens); settings: at 1 µM
# [18] = target: T7, cAMP-dependent protein kinase catalytic subunit PRKX (Homo sapiens) (UniProt P51817); settings: at 0.1 µM
# T7 sequence (whole entry): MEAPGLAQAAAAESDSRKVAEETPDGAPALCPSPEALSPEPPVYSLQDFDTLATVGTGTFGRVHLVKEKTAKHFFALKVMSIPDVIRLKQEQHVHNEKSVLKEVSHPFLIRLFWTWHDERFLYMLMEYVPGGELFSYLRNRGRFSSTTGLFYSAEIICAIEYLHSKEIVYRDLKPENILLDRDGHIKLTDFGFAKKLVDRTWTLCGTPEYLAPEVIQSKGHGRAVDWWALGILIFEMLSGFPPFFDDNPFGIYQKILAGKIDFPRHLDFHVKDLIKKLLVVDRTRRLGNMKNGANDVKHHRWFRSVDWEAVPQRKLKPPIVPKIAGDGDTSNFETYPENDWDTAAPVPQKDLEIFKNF
# [19] = target: T7, cAMP-dependent protein kinase catalytic subunit PRKX (Homo sapiens); settings: at 1 µM
# [20] = target: Rho-associated protein kinase 1 (Homo sapiens) (UniProt Q13464); settings: at 0.1 µM;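 note: values are mean percent inhibition of ROCK1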
# Chain of Rho-associated protein kinase 1 (Homo sapiens) (Q13464 2-1354 limits assumed): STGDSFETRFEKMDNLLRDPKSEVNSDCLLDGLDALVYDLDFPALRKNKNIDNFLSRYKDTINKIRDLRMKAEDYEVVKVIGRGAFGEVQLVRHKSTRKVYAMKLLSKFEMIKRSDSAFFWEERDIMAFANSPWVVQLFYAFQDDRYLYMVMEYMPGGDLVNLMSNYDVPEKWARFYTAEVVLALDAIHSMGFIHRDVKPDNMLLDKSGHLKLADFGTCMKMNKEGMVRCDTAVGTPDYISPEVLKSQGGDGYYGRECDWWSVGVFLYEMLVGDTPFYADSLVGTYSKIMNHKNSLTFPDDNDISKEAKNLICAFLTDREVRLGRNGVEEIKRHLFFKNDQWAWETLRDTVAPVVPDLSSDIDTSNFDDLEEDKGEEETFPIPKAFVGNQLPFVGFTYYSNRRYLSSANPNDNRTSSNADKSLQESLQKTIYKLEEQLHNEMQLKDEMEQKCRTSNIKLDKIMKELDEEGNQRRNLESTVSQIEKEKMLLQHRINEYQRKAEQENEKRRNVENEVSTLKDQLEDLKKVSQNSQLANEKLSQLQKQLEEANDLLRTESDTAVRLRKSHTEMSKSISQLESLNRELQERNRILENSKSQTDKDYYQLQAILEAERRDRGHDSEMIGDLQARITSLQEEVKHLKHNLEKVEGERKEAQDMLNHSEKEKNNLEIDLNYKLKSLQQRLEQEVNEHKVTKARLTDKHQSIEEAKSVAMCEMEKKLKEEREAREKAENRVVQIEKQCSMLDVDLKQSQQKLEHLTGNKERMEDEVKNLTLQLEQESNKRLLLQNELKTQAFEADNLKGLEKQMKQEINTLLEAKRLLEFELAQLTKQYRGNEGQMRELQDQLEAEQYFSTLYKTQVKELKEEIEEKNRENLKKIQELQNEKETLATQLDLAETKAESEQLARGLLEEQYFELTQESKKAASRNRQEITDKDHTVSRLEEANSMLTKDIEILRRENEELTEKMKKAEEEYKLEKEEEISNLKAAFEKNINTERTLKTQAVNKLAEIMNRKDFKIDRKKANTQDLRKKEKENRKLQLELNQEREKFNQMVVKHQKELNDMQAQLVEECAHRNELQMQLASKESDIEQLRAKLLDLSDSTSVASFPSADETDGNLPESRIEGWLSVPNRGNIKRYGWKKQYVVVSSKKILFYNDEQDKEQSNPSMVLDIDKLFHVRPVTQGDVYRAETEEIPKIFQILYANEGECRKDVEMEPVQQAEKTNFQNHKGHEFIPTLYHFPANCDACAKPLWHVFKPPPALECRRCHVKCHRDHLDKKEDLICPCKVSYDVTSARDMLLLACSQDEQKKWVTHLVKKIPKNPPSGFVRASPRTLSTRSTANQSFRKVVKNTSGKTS
SMILES,inhibition [1],inhibition [2],inhibition [3],inhibition [4],inhibition [5],inhibition [6],inhibition [7],inhibition [8],inhibition [9],inhibition [10],inhibition [11],inhibition [12],inhibition [13],inhibition [14],inhibition [15],inhibition [16],inhibition [17],inhibition [18],inhibition [19],inhibition [20]
O=C(Nc1ccc(Oc2ccc3[nH]c(NC(=O)c4ccco4)nc3c2)cc1)Nc1cc(C(F)(F)F)ccc1F,2.22%,0.86%,-0.83%,-0.73%,1.78%,0.05%,1.61%,-3.35%,-2.46%,-3.46%,-1.48%,-3.15%,-1.16%,1.18%,4.28%,1.74%,4.38%,4%,4.61%,3.36%
COc1cc(Nc2nccc(-c3cnn4ncccc34)n2)cc(OC)c1,16.8%,-0.04%,0.62%,0.09%,6.77%,1.8%,16.9%,1.77%,16.4%,2.57%,15.9%,-0.68%,19.6%,12.2%,57.2%,3.45%,24.4%,0.67%,0.29%,0.75%
COc1cccc(-n2ncc3c(N/N=C/c4ccc(S(C)(=O)=O)cc4)ncnc32)c1,3.18%,2.06%,0.98%,-0.11%,1.19%,2.19%,13.3%,-2.12%,-1.45%,-2.64%,-2.8%,-6.98%,-2.38%,1.11%,1.69%,1.59%,1.79%,1.68%,1.61%,0.21%
